# Data: PubChem BioAssay (Tox21)
# Several values for one entry are separate records, joined by “and”; a condition that tells them apart may be missing. Equal entries are not always repeated. Inconclusive results are not listed. Activity calls are given as the source filed them. Calls follow the shape of the dose curve; as a rule, active = well fitted inhibition curve with a large enough effect in the repeat runs; inconclusive = weak or mixed curves; inactive = no such curve, though single readings can be large or run the other way.
# Target: Cytochrome P450 2C9 (Homo sapiens) (UniProt P11712)
# Sequence (P11712 whole entry, looked up): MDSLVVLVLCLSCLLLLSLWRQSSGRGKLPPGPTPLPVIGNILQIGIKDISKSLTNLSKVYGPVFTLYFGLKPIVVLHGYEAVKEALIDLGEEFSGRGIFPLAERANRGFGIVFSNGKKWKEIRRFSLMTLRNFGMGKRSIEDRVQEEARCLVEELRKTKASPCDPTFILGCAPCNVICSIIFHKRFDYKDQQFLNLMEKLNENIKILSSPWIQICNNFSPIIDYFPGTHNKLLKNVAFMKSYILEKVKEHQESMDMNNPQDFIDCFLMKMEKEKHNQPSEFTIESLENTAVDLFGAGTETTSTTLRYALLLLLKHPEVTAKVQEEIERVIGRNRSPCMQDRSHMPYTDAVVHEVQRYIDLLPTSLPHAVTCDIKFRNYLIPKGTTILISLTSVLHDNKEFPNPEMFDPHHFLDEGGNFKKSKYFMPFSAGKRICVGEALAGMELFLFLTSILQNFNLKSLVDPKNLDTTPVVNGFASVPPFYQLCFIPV
# Experiment: Cytochrome P450 Family 2 Subfamily C Member 9 (CYP2C9) small molecule antagonists: luciferase reporter qHTS assay (AID 1671198)
# Settings: P450-Glo CYP2C9 enzyme assay, luciferin luminescence; series mostly up to 53 µM
# Method in brief: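 CYP2C9 activity was measured with a P450-Glo proluciferin substrate. Enzyme–substrate mix was held with compound for 10 min at room temperature, then NADPH regeneration solution was added for 1 h at 37C. Luciferin product was read as luminescence.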
# Also: nearly all actives have a fitted effect of over 50% in size.
# Potency is read from the fitted curve at half-maximal effect.
row,Compound,Potency
1,CC1=C(/C=C/C(C)=C/C=C/C(C)=C/C=O)C(C)(C)CCC1,44.6 µM (active)
2,CCCCN(CCCC)c1ccc(C(=O)c2ccccc2C(=O)O)c(O)c1,6.39 µM (active)
3,CCCCCCCCCCCCCCCCCC[N+](C)(C)C,63.5 µM (active)
4,C=CC(=O)OCC(CO)(COC(=O)C=C)COC(=O)C=C,11.3 µM (active) and 11.2 µM (active)
5,CCCCN(CCCC)C(=O)N(CCCC)CCCC,inactive
6,O=C(OC[C@H]1O[C@@H](OC(=O)c2cc(O)c(O)c(OC(=O)c3cc(O)c(O)c(O)c3)c2)[C@H](OC(=O)c2cc(O)c(O)c(OC(=O)c3cc(O)c(O)c(O)c3)c2)[C@@H](OC(=O)c2cc(O)c(O)c(OC(=O)c3cc(O)c(O)c(O)c3)c2)[C@@H]1OC(=O)c1cc(O)c(O)c(OC(=O)c2cc(O)c(O)c(O)c2)c1)c1cc(O)c(O)c(OC(=O)c2cc(O)c(O)c(O)c2)c1,21.5 µM (active)
7,CCOC(=O)O[C@H](C)OC(=O)c1ccc2c(c1)cc(C(=O)NC1CCN(C(C)C)CC1)n2Cc1cc(-c2ccc(Cl)s2)on1,33.2 µM (active)
8,CCCCCCCCNC(C)C(O)c1ccc(SC(C)C)cc1 (centres undefined),30.9 µM (active)
9,CCCCCCCC(=O)[O-].CCCCCCCC(=O)[O-].[Zn+2],inactive

# Target: Cytochrome P450 1A2 (Homo sapiens) (UniProt P05177)
# Sequence (P05177 whole entry, looked up): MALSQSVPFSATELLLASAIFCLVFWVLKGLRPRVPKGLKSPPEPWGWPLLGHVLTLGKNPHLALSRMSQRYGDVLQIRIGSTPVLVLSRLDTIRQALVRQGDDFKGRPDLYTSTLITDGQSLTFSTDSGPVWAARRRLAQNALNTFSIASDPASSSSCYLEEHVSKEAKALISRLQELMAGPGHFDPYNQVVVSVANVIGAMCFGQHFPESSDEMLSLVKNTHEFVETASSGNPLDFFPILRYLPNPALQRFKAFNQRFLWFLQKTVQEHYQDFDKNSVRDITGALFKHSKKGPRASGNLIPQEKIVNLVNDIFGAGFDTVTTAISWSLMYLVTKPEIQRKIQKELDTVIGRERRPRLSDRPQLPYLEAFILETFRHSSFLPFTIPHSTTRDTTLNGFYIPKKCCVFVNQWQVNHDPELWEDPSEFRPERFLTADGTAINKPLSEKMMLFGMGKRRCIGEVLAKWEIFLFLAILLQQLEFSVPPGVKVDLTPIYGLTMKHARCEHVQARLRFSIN
# Experiment: Cytochrome P450 Family 1 Subfamily A Member 2 (CYP1A2) small molecule antagonists: luciferase reporter qHTS assay (AID 1671199)
# Settings: P450-Glo CYP1A2 enzyme, luciferin luminescence, 1 h; series mostly up to 53 µM
# Method in brief: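 Enzymatic CYP1A2 assay, human, luminescent: 10 min compound–enzyme–substrate preincubation, 1 h NADPH-dependent turnover, 20 min detection step, room temperature throughout. Reduced light indicates lower CYP1A2 activity.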
row,Compound,Potency
1,CCC1=C[C@@H]2CN(C1)Cc1c([nH]c3ccccc13)[C@@](C(=O)OC)(c1cc3c(cc1OC)N(C)[C@H]1[C@@](O)(C(=O)OC)[C@H](OC(C)=O)[C@]4(CC)C=CCN5CC[C@]31[C@@H]54)C2,inactive
2,C[n+]1cc2c3c(ccc2c2ccc4cc5c(cc4c21)OCO5)OCO3,12 µM (active)
3,CCc1cc(Cc2cc(CC)c(N)c(CC)c2)cc(CC)c1N,10 µM (active)
4,CCCCN(CCCC)c1ccc(C(=O)c2ccccc2C(=O)O)c(O)c1,63.9 µM (active)
5,O=C(O)c1cc(O)c2c(c1)C(=O)c1cccc(O)c1C2=O,36.7 µM (active)
6,CCCCCCCCCCCC(=O)NCCCN(C)C,35.6 µM (active)
7,CNCc1cc(F)ccc1Oc1ccc(Cl)c(Cl)c1,1 µM (active)
8,O=[N+]([O-])c1cc(Cl)c(Cl)c(Cl)c1Cl,2.24 µM (active)
9,CO[Si](CCCNc1ccccc1)(OC)OC,inactive
10,CS(=O)(=O)CCNCc1ccc(-c2ccc3ncnc(Nc4ccc(OCc5cccc(F)c5)c(Cl)c4)c3c2)o1,inactive
11,CCc1oc2ccccc2c1C(=O)c1cc(Br)c(O)c(Br)c1,inactive
12,O=C(Nc1cccc(Cl)c1)OCC#CCCl,1.78 µM (active)
13,Cc1nc(-c2ccc3c(c2)CCN(CCC2CCC(NC(=O)/C=C/c4ccc(F)cc4)CC2)CC3)no1 (centres undefined),inactive
14,CC[C@@]1(O)C(=O)OCc2c1cc1n(c2=O)Cc2c-1nc1ccccc1c2/C=N/OC(C)(C)C,inactive
15,N=C1N=C(N)c2cc3ccccc3cc21,1.78 µM (active)
16,CCCCCCCCCCCCCCCC(=O)OC[C@H](O)[C@H]1OC(=O)C(O)=C1O,inactive
17,CC(C)c1ccc2c(c1)CC[C@H]1[C@](C)(CN)CCC[C@]21C,35.6 µM (active)
18,CSc1ccc2c(c1)C(N1CCN(C)CC1)Cc1ccccc1S2 (centres undefined),inactive
19,CC(C)(C)C(=O)OCOC(=O)C1N2C(=O)CC2S(=O)(=O)C1(C)C (centres undefined),inactive
20,Clc1ccc2cc3ccccc3cc2c1,1.59 µM (active)
